# Reference: PubChem BioAssay (NCI)
# The panel holds about 83,000 compounds, 20% with a hit somewhere; the sample as a whole holds those more often.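 Compound tested at a single concentration for 48 hours in 96-well plates; a percent growth value below 10 was scored as active.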 A number with no mark means an inactive call. Activity calls are given as the source filed them.
# How the values were obtained:
# Test in all cases: NCI-60 one-dose screen, 48 h (100 = growth as untreated, 0 = no growth, -100 = all killed)
# Settings in all cases: 10 µM unless noted
# SR leukemia = test system: SR leukemia
# RPMI-8226 leukemia = test system: RPMI-8226 leukemia
# OVCAR-8 ovarian = test system: OVCAR-8 ovarian
# OVCAR-5 ovarian = test system: OVCAR-5 ovarian
# OVCAR-4 ovarian = test system: OVCAR-4 ovarian
# SK-OV-3 ovarian = test system: SK-OV-3 ovarian
# IGROV1 ovarian = test system: IGROV1 ovarian
# OVCAR-3 ovarian = test system: OVCAR-3 ovarian
# HS 578T breast = test system: HS 578T breast
# NCI/ADR-RES ovarian = test system: NCI/ADR-RES ovarian
SMILES,growth (SR leukemia),growth (RPMI-8226 leukemia),growth (OVCAR-8 ovarian),growth (OVCAR-5 ovarian),growth (OVCAR-4 ovarian),growth (SK-OV-3 ovarian),growth (IGROV1 ovarian),growth (OVCAR-3 ovarian),growth (HS 578T breast),growth (NCI/ADR-RES ovarian)
O=C1Nc2ccc(Cl)cc2/C1=C/c1ccc[nH]1,50.4%,101%,102%,83.7%,44.3%,117%,58.2%,90.5%,114%,112%
Cn1cc(-c2csc(-c3cn(CCCN4CCOCC4)c4ccc(F)cc34)n2)c2cccnc21,48.4%,34.8%,47.6%,73%,56.6%,80%,76.3%,77.6%,46.6%,53.8%
COc1ccccc1S(=O)(=O)Nc1ccc2c3c(cc(CCC(=O)NCCCCNc4cccc5c4C(=O)N(C4CCC(=O)NC4=O)C5=O)cc13)C(=O)N2C (stereo not given),13.9%,53.6%,4.39% (active),42%,-19.8% (active),34.6%,-9.53% (active),30%,-17.8% (active),88.2%
C[C@@H]1NC(=O)[C@H](Cc2ccccc2)N(Cc2cccnc2)C1=O,96.9%,105%,102%,96.7%,102%,99.2%,107%,110%,94.3%,104%
COc1ccc(/C=C/C(c2cc(OC)c(OC)c(OC)c2)n2cncn2)cc1O (stereo not given),5.67% (active),19.9%,16%,86.5%,83.5%,12.7%,50.5%,15.7%,28.5%,10.8%
CCCCCCCCCCOC(=O)c1nn(C(C)=O)c2cc(C)c(C)cc12,98.2%,88.9%,98.5%,100%,0.466% (active),92.3%,103%,111%,104%,98.1%
CC(C)(C)c1ccc(S(=O)(=O)Oc2ccc(-c3sc4cc(OS(=O)(=O)c5ccc(C(C)(C)C)cc5)ccc4c3C(=O)c3ccc(OCCN4CCCCC4)cc3)cc2)cc1,104%,93.6%,115%,99.4%,97.1%,88.8%,101%,102%,104%,97.9%
Clc1ccc(Nc2ncc(Cc3cccc(Cl)c3Cl)s2)cc1,102%,89.4%,98%,85.8%,94.8%,102%,93.3%,100%,102%,93.3%
CN(C)C1CN(C(=O)c2cc(-c3ccc4ncnc(N5CCc6cc(F)c(Cl)cc65)c4c3)cnc2N)C1,13.3%,-10.8% (active),16%,28.1%,5.94% (active),23.1%,-33.6% (active),-16.5% (active),-24.1% (active),21.1%
COc1ccc(Oc2ccc(/C=C/C(=O)c3cc4ccccc4oc3=O)cc2)cc1,80.9%,59.6%,93.5%,112%,80.7%,92.4%,70.1%,107%,101%,85.6%
O=C(O)c1cn(C2CC2)c2cc(N3CCN(C(=O)N4CCOCC4)CC3)c(F)cc2c1=O,116%,108%,104%,104%,106%,100%,94%,109%,119%,105%
O=S(Nc1ccccc1)c1ccc(Cl)cc1 (stereo not given),78.8%,99.3%,100%,109%,95.5%,109%,105%,112%,84.6%,106%
O=C1/C(=C/c2ccccn2)SC(=S)N1N1CCOCC1,108%,105%,98.9%,97.9%,107%,101%,94.1%,99.5%,96.7%,104%
O=S(=O)(N=C1C(Cl)=C(Cl)C(=NS(=O)(=O)c2ccccc2)C(Cl)=C1Cl)c1ccccc1,46.4%,79.4%,69%,73.8%,91.9%,102%,57.7%,130%,93.2%,65.3%
O=C(NCCNC(c1ccccc1)C(NCCNC(=O)c1ccccc1)c1ccccc1)c1ccccc1 (stereo not given),50.2%,90.1%,78.9%,83.8%,91.3%,99.9%,82.4%,116%,115%,76.6%
CCOC(=O)c1cnn(CC(C)O)c1NC(=O)NCc1ccccc1C(F)(F)F (stereo not given),82.3%,116%,97.6%,102%,98.6%,101%,95.5%,108%,110%,100%
CCN(CC)C(=O)C1=C(C)NC(=O)NC1c1ccc2c(c1)OCO2 (stereo not given),105%,102%,106%,105%,111%,111%,99.6%,113%,96.7%,104%
CC(=O)N1N=C(c2ccc(Nc3nc(Nc4ccc(F)cc4)nc(Nc4ccc(F)cc4)n3)cc2)CC1c1ccc(N(C)C)cc1 (stereo not given),-4.86% (active),4.52% (active),27.6%,78.4%,62.2%,90.6%,48%,69.5%,62.9%,27.5%
c1cc(OCCCCCOc2cccc(-c3nc4ccccc4[nH]3)c2)cc(-c2nc3ccccc3[nH]2)c1,-24.8% (active),-47.1% (active),15.7%,1.07% (active),8.16% (active),23.9%,10.8%,16.8%,25.3%,0.274% (active)
CS(=O)/C(C#N)=C\C=C\c1cccc(Cl)c1 (stereo not given),6.39% (active),2.54% (active),26.3%,34.1%,34.7%,43.7%,23.4%,10.6%,43.2%,-44.1% (active)
CCCCn1c(NC(C)=O)c(S(=O)(=O)c2ccccc2)c2nc3ccccc3nc21,86.9%,107%,98.9%,93.2%,100%,98.5%,76.3%,95.7%,95.9%,97.7%
CCCn1c(=S)sc2c(NNC(C)=O)nc(C)nc21,158%,93.1%,102%,98%,101%,99.9%,37.1%,118%,97.7%,101%
Cc1ccc(S(=O)(=O)OC[C@]23CCC(C)(C)C[C@H]2C2=CC[C@@H]4[C@@]5(C)CCCNC(C)(C)[C@@H]5CC[C@@]4(C)[C@]2(C)CC3)cc1,-27.3% (active),26.8%,-13.7% (active),84.7%,23.3%,103%,16.9%,76.5%,85.3%,52.3%
Cc1ccc(C2CC(c3cccc(Nc4ccncc4)c3)=Nc3c(N)nc(N)nc3N2)cc1 (stereo not given),-4.18% (active),44.9%,38%,95.5%,81.2%,97.9%,42.4%,82.1%,80%,101%
